Measurements published in PubChem BioAssay (NCATS).
Values joined by “and” are separate entries in the source; they are usually repeats but may differ in a detail not shown here. Equal entries are not always repeated. Results filed as inconclusive are left out. Active and inactive are the calls of the source. Calls follow the shape of the dose curve; as a rule, active = well fitted activation curve with a large enough effect; inconclusive = small, poorly fitted or top-dose-only effect; inactive = no such curve, though single readings can be large or run the other way.

biological target: Cellular tumor antigen p53 (Homo sapiens) (UniProt P04637); assay: Primary qHTS for small molecule compounds that upregulate eGFP-tagged delta133p53alpha (in N-terminal) cells. (AID 2060322); conditions: NCI-H358 eGFP-delta133p53alpha fluorescence, 24 h; activation: active compounds read high; also: nearly all actives have a fitted effect of over 75% in size;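 as to activation: cells pre-induced with doxycycline then dosed without doxycycline; series mostly up to about 56 µM; 0% = DMSO vehicle and 100% = reference activator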
Sequence (P04637 whole entry, looked up): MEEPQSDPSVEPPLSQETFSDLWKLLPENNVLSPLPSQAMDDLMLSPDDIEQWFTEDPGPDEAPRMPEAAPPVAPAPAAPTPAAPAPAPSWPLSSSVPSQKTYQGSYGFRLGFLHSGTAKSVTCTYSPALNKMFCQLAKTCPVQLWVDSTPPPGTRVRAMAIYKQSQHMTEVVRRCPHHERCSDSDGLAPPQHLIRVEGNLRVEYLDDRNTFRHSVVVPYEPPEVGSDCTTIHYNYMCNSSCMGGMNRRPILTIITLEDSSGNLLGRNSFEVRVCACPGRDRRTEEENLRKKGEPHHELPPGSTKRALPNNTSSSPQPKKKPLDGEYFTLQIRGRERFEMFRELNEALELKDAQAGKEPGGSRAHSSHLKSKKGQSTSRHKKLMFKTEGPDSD
Outline: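 NCI-H358 cells pre-induced 24 h with 10 ng/ml doxycycline for eGFP-delta133p53alpha, plated dox-free and exposed 24 h at 37C to titrated compounds. Fixed, Hoechst-stained; gated GFP peak intensity by laser scanning cytometry, normalized to DMSO (0%) and 57.5 uM 5-azacytidine (100%).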
Potency is read from the fitted curve at half-maximal effect.

Compound | activation | Potency
CC(C(=O)O)c1cccc(Oc2ccccc2)c1 (stereo not given) | 32.2% (inactive) | 
OC[C@]1(O)OC[C@@H](O)[C@H](O)[C@@H]1O | -16.7% (inactive) | 
C=CCn1c(=O)n([C@@H]2O[C@H](CO)[C@@H](O)[C@H]2O)c2nc(N)[nH]c(=O)c21 | -0.565% (inactive) | 
N#CC(=C(N)Sc1ccc(N)cc1)c1ccccc1C(F)(F)F | 19.5% (inactive) | 
CCS(=O)(=O)CCn1c([N+](=O)[O-])cnc1C |  | 17.4 µM (active)
CCCCCCCCCCCCCCCCCCNC(=O)OC1CCN(C(=O)OC[C@H](COC(=O)N(Cc2cccc[n+]2CC)C(=O)c2ccccc2OC)OC)CC1 | 1.67% (inactive) | 
CCCCC(CC)CNC(=O)CC(C)OC(=O)CCC(=O)O (stereo not given) | 11.7% (inactive) | 
CC(C)(C)c1nnc(NS(=O)(=O)c2ccc(N)cc2)s1 | -16.7% (inactive) | 
CC(C)CCOC(=O)c1ccc(N(C)C)cc1 | 6.69% (inactive) | 
O=C1NC(=O)C(=Cc2ccc3nccc(-c4ccncc4)c3c2)S1 | 3.34% (inactive) | 
NC(N)=Nc1nc(CSCCC(N)=NS(N)(=O)=O)cs1 | 11% (inactive) | 
COC(=O)c1cc(Cl)c(NC(C)=O)cc1OC | 11.9% (inactive) | 
NC(=O)C1(N2CCCCC2)CCN(CCCC(=O)c2ccc(F)cc2)CC1 | 14.2% (inactive) | 
OCCN1C[C@H](O)[C@@H](O)[C@H](O)[C@@H]1CO | 24.9% (inactive) | 
CC(C)C(=O)Nc1cccc(C2CN3CCSC3=N2)c1 (stereo not given) | 6.69% (inactive) | 
CNC1[C@H](O)C(O[C@@H]2C(O)C(O[C@H]3O[C@H]([C@@H](C)NC)CC[C@H]3N)[C@@H](N)C[C@H]2N)OC[C@]1(C)O (stereo not given in full) | -1.3% (inactive) | 
O=C(O)CCC(=O)c1ccc(-c2ccccc2)cc1 | -11.9% (inactive) | 
Cc1cc(-c2ccccc2)nnc1NCCN1CCOCC1 | 16.4% (inactive) | 
CCCCN(CCCC)CCCOC(=O)c1ccc(N)cc1 | -2.51% (inactive) | 
CCCCCOC(=O)Nc1nc(=O)n([C@@H]2O[C@H](C)[C@@H](O)C2O)cc1F (stereo not given in full) | -14.6% (inactive) | 

Compound | activation | Potency
CCC(=O)c1ccc(O)cc1 | -10% (inactive) | 
N[C@@H](C(=O)N[C@@H]1C(=O)N2C(C(=O)O)=C(Cl)CS[C@H]12)c1ccccc1 | -19.2% (inactive) and 26.9% (inactive) | 
N=C1N=C(N)c2cc3ccccc3cc21 |  | 35.5 µM (active)
CC(=O)CC(c1ccc([N+](=O)[O-])cc1)c1c(O)c2ccccc2oc1=O (stereo not given) | -10% (inactive) | 
CCC(=O)O[C@H]1[C@H](O[C@@H]2[C@@H](C)[C@H](O[C@H]3C[C@@](C)(OC)[C@@H](O)[C@H](C)O3)[C@@H](C)C(=O)O[C@H](CC)[C@@](C)(O)[C@H](O)[C@@H](C)C(=O)[C@H](C)C[C@@]2(C)O)O[C@H](C)C[C@@H]1N(C)C | 0.837% (inactive) | 
CN1CCCN(C(=O)c2cccc(-c3ccc(C=C4C(=O)Nc5ccc(Cl)cc54)o3)c2)CC1 | 19.8% (inactive) | 
C[N+](C)(C)CC(O)CC(=O)[O-] (stereo not given) | 7.53% (inactive) | 
CC(=O)N(CC(=O)N(C)C)c1ccccc1 | -7.53% (inactive) | 
COc1cc(C(=S)N2CCOCC2)ccc1O | -10.7% (inactive) | 
O=S(c1cc(Cl)cc(Cl)c1O)c1cc(Cl)cc(Cl)c1O | -0.565% (inactive) | 
CC=CC(=O)N(CC)c1ccccc1C | -8.73% (inactive) | 
Oc1ccc(C(O)CNCCCCCCNCC(O)c2ccc(O)c(O)c2)cc1O (stereo not given) | 2.82% (inactive) | 
NS(=O)(=O)c1cc(C(=O)NN2C[C@H]3[C@H]4CCC(C4)[C@H]3C2)ccc1Cl | 0% (inactive) | 
CCOC(=O)c1ccc(O)cc1 | -12.6% (inactive) | 
C[C@@]12C(=O)OC(=O)[C@@]1(C)C1CCC2O1 |  | 9.68 µM (active)
Cc1cc(-n2nc3ccc(Cl)cc3n2)c(O)c(C(C)(C)C)c1 | 19.8% (inactive) | 
CC1CC(OC(=O)c2ccccc2O)CC(C)(C)C1 (stereo not given) | -0.565% (inactive) | 
CC(=O)[C@@]1(O)CC[C@H]2[C@@H]3C[C@H](C)C4=CC(=O)C=C[C@]4(C)[C@@]3(F)[C@@H](O)C[C@@]21C | -11.7% (inactive) | 
CC1(C)C(=O)CCC2(C)C1C(O)C=C1COC(=O)C12O (stereo not given) | 25.2% (inactive) | 
Nc1nc2ncc(CNc3ccc(C(=O)N[C@@H](CCC(=O)O)C(=O)O)cc3)nc2c(=O)[nH]1 | -10% (inactive) | 
